The target in this assay is T1, Phosphorylase b kinase gamma catalytic chain, liver/testis isoform (Homo sapiens) (UniProt P15735).
T1 sequence (whole entry): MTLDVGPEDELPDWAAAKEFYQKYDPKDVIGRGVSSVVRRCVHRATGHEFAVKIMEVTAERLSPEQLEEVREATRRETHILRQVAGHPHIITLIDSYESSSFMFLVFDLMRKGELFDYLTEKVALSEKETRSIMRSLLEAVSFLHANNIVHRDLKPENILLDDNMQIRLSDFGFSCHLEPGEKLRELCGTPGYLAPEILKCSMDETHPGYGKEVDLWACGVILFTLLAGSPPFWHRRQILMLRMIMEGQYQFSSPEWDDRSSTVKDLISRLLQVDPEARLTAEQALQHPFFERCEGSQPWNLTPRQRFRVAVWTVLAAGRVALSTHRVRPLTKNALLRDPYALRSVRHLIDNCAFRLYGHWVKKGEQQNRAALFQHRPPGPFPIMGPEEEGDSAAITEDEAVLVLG
Conditions: at 1 µM.
As a reminder, the inhibition is the drop in the measured response relative to a control, in per cent. For `Cc1ccc(Nc2ccnc(Nc3cccc(C(N)=O)c3)n2)cc1O`, the inhibition was 6.26%.

Consider `CN(c1ccc(NC(=O)Nc2ccc(OC(F)(F)F)cc2)cc1)c1ccnc(Nc2cccc(S(N)(=O)=O)c2)n1`, for which the inhibition is 2.53%. In the case of `CN1CCN(C(=O)c2ccc(NC(=O)Nc3ccc(N(C)c4ccnc(Nc5ccc(CS(C)(=O)=O)cc5)n4)cc3)cc2)CC1`, the inhibition stood at 3.05%. As for `NS(=O)(=O)c1ccc(N/N=C2\C(=O)Nc3ccc(Cl)cc32)cc1`, the inhibition was determined as 8.4%. In the case of `c1ccc(Nc2ncc(-c3ccccc3)o2)cc1` it was 6.17%; in that of `CS(=O)(=O)CCNCc1nc(-c2ccc3ncnc(Nc4ccc(OCc5cccc(C(F)(F)F)c5)cc4)c3c2)cs1`, 2.29%; in that of `COC(=O)c1ccc2c(c1)C(=Cc1cc(Br)c(O)c(Br)c1)C(=O)N2`, 3.92%. `O=C(Nc1ccc(Oc2ccc3[nH]c(NC(=O)c4ccco4)nc3c2)cc1)Nc1cc(C(F)(F)F)ccc1F`: the inhibition is -0.56%. With `CC(C)c1ccc(Nc2nccc(-c3cnn4ncccc34)n2)cc1`, the inhibition stood at 3.83%.

Regarding `CS(=O)(=O)Nc1cccc(-c2ccc3c(NC(=O)C4CC4)n[nH]c3c2)c1`, the inhibition is -0.09%. For `COC(=O)Nc1nc2cc(Oc3ccc(NC(=O)Nc4cccc(Br)c4)cc3)ccc2[nH]1`, the inhibition was found to be 2.45%. Turning to `N#Cc1cccc(Nc2nccc(-c3cnn4ncccc34)n2)c1`, the inhibition was 22.2%. Turning to `NS(=O)(=O)c1ccc(Nc2cc(-c3cccc(O)c3)n[nH]2)cc1`, the inhibition amounted to 6.34%. As to `CC(C)c1ccc2c(c1)NC(=O)/C2=N/Nc1ccc(S(N)(=O)=O)cc1`, the inhibition amounted to 0.32%. As for `Cc1cc(O)cc(C)c1/C=C/c1cncc(C(=O)N(C)C)c1`, the inhibition is 0.54%. In the case of `c1ccc(Cc2nc3ccc(Nc4ncnc5ccccc45)cc3[nH]2)cc1` it was 4.89%. Regarding `Cc1ccc(O)cc1Nc1ccnc2ccc(S(C)(=O)=O)cc12`, the inhibition stood at 7.16%.

For `COc1ccc(-c2nn3ncccc3c2-c2ccnc(Nc3cccc(C(F)(F)F)c3)n2)cc1`, the inhibition was determined as 4.66%. In the case of `Cc1nc(-c2ccccc2)n2nc(NCCCN3CCOCC3)ncc12` it was 3.98%; in that of `Nc1nccc(C#Cc2cncnc2Nc2ccc(OCc3cccc(F)c3)c(Cl)c2)n1`, 2.05%. In the case of `C[C@@H](Oc1cc(-n2cnc3ccc(OCC4CCN(C)CC4)cc32)sc1C(N)=O)c1ccccc1C(F)(F)F` it was 10.8%; in that of `N#Cc1c(NC(=O)c2ccccc2F)sc2c1CCCC2`, -2.57%.

On to `Nc1nccc(-c2c(-c3ccc(F)cc3)ncn2CCCN2CCOCC2)n1`, for which the inhibition was determined as 4.82%. On to `COc1cccc(-n2ncc3c(N/N=C/c4ccc(C)cc4)ncnc32)c1`, for which the inhibition is 5.98%. In the case of `C[C@@H](Oc1cc(-n2cnc3ccc(OC[C@@H](O)CO)cc32)sc1C(N)=O)c1ccccc1Cl`, the inhibition was -1.44%. As to `Cc1cc(-c2ccccn2)cc(C)c1/C=C/c1cncc(-c2nn[nH]n2)c1`, the inhibition is 5.59%. In the case of `Cc1ccc2c(-c3ccnc(Nc4cccc(C(F)(F)F)c4)n3)c(-c3ccccc3)nn2n1` it was 4.82%. Take `CCn1c(-c2nonc2N)nc2ccc(F)cc21`: the inhibition is 12.6%. On to `COc1cccc(-n2ncc3c(N/N=C/c4ccc(S(C)(=O)=O)cc4)ncnc32)c1`, for which the inhibition worked out at 2.21%. As to `Cc1ccc2c(c1)/C(=N/Nc1ccc(S(N)(=O)=O)cc1)C(=O)N2`, the inhibition turned out to be 0.07%. `Cc1cc(Cl)cc2c1NC(=O)C2=NNc1ccc(S(N)(=O)=O)cc1`: the inhibition was 5.19%.

With `Nc1ccc(C#Cc2cncnc2Nc2ccc(OCc3cccc(F)c3)c(Cl)c2)cc1`, the inhibition was 4.32%.

As to `Oc1cccc(-c2nc(-c3ccccc3)[nH]c2-c2ccncc2)c1`, the inhibition was found to be 4.95%. As for `O=C1Nc2ccc(-c3cccnc3)cc2C1=Cc1cc(Br)c(O)c(Br)c1`, the figure is -0.09%.

Source of the values: ChEMBL document CHEMBL1961873, “Compounds: GSK PKIS; Assays: Nanosyn kinase panel” (2012).
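Further: reported value is the mean inhibition of PHKG2 from the GSK_PKIS screening set.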
